The list is not random: actives were taken first. Their share in the collection is about 14%.
HCMV antiviral = inhibitors of human cytomegalovirus; HFF cells, HCMV-luciferase reporter, 72 h; active compounds read low; activity change, negative = inhibition, % at 57.5 µM; hit rate 4.5% among 410,000; AID 1259415; in the data active means activity change below about -60%; inconclusive means no clear call, values can overlap the other calls; inactive means above about -39%
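Steps: HFFs plated, 16 h 37C; compounds added; HCMV-luciferase added to MOI 1 PFU/cell; 72 h 37C; OneGlo reagent, 5 min room temperature; luminescence read, normalized to controls.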
FBPA Giardia inh = blocks Giardia fructose-bisphosphate aldolase activity; Potency, µM (highest dose often 59.6 µM), inactives show at the top dose activity, negative = inhibition, usual class: inhibitors; A8B2U2; hit rate 0.71% among 290,000; purified Giardia FBPA; further: potency means the concentration at half of the fitted maximal effect; nearly all actives have a fitted effect of over 55% in size
Target sequence (A8B2U2 whole entry, looked up): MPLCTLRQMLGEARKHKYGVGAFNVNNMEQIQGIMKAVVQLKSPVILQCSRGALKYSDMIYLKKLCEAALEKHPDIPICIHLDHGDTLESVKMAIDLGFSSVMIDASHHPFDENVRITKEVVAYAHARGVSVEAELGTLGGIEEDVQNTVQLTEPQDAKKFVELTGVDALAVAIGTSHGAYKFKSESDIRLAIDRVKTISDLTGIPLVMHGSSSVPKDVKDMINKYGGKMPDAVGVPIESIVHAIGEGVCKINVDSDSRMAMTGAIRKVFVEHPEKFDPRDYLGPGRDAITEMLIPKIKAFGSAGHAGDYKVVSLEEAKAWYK
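Giardia FBPA (40 nM reagent) was preincubated 10 min at RT with compound (up to 57.5 uM final), then substrate plus GAPDH/TPI/NAD/arsenate coupling system with diaphorase/resazurin was added; resorufin fluorescence (525/598 nm) was read after 20 min.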
Pf growth 48h = P. falciparum growth inhibition at 48 hours (one generation); P. falciparum luciferase growth in erythrocytes, 48 h; Potency, µM (highest dose often 28.7 µM), inactives show at the top dose activity change, negative = inhibition, hits mostly inhibitors; hit rate 5.9% among 310,000; further: potency means the concentration at half of the fitted maximal effect
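Read-out is firefly luciferase luminescence from an integrated reporter in P. falciparum, so falling signal marks reduced parasite growth. Infected erythrocytes were at 2% hematocrit and 0.1% parasitemia (final) in Albumax-supplemented RPMI 1640.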
Pf growth 96h = P. falciparum growth inhibition at 96 hour, primary screen for plastid delayed-death inhibitors; P. falciparum luciferase reporter growth, 96 h; Potency, µM (series often up to 28.7 µM), for the others: at the top dose activity change, negative = inhibition, usual class: inhibitors; hit rate 6.9% among 320,000; further: potency means the concentration at half of the fitted maximal effect
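Erythrocytes infected with luciferase-expressing P. falciparum were dispensed at 2% hematocrit and 0.05% parasitemia (final), then incubated with compounds 96 hours at 37 C in 5% CO2. Luminescence after detection reagent addition reported growth.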
Sm TGR inh = S. mansoni TGR enzyme inhibition. Q962Y6. purified TGR, DTNB reduction, TNB absorbance 405 nm. Potency, µM (highest dose often 114 µM), for inactives: top-dose activity change, negative = inhibition, hits mostly inhibitors. hit rate 3% among 360,000. AID 485364; further: potency means the concentration at half of the fitted maximal effect; nearly all actives have a fitted effect of over 60% in size
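Kinetic colorimetric format: TGR-catalysed, NADPH-driven DTNB reduction monitored via TNB absorbance. Enzyme dispensed at 20 nM; compound exposure 15 min at room temperature before reaction start.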
The depositor's hits bear a star; [ ] = another dose, or the depositor's remark. Unless noted, the call rests on the fitted dose curve; in most records, active means well fitted curve in the direction sought with a large enough effect; inconclusive means small, poorly fitted or top-dose-only effect, or another doubt; inactive means no such curve, though single readings can be large; an effect the other way counts as inactive or inconclusive. On the % scale 0 is the no-effect control and ±100 the full control effect.

`COC(=O)N1C(C2CC2)=Cc2ccccc2C1CC(C)=O` (centres undefined) gave FBPA Giardia inh 0%.
`O=C(/C=C/c1ccc(Cl)cc1Cl)Nc1ccc(CN2CCOCC2)cc1` gave HCMV antiviral -86*, FBPA Giardia inh 5%, Pf growth 48h inconclusive, Pf growth 96h inconclusive and Sm TGR inh -1%.
Screening O=C(OCC(=O)N1CCC(Cc2ccccc2)CC1)c1cccnc1Cl returned HCMV antiviral -32.
For CCN(Cc1ccccc1)C(c1ccc(C)cc1)c1nnnn1C(C)(C)C (centres undefined) the results were HCMV antiviral -25, FBPA Giardia inh 1%, Pf growth 96h 8.3µM* and Sm TGR inh 7%.
C[C@H]1C=C(C(=O)NCc2ccccc2)O[C@@H](OCc2ccc(CO)cc2)C1 was read as HCMV antiviral -22, FBPA Giardia inh 3%, Pf growth 48h -1%, Pf growth 96h inconclusive and Sm TGR inh -13%.
For Cc1ccc2sc(C)[n+](CCO)c2c1 the results were HCMV antiviral -25, FBPA Giardia inh -20%, Pf growth 48h -3%, Pf growth 96h 3% and Sm TGR inh 25µM*.
`O=C(CNC(=S)NC(=O)c1cccs1)c1ccccc1` gave HCMV antiviral 50, FBPA Giardia inh -8%, Pf growth 48h 127%, Pf growth 96h -12% and Sm TGR inh -3%.
For COc1ccccc1Nc1nc(-c2sc(NC(=O)CC(C)C)nc2C)cs1 the results were HCMV antiviral 29, FBPA Giardia inh -9%, Pf growth 48h inconclusive, Pf growth 96h 1.9µM* and Sm TGR inh -1%.
For O=[N+]([O-])c1ncccc1OCc1ccc(Br)cc1F the results were HCMV antiviral -7, FBPA Giardia inh 15%, Pf growth 48h 37%, Pf growth 96h 58% and Sm TGR inh -6%.
Screening O=C(O)Cn1c(SCCOc2ccccc2)nc2ccccc21 returned HCMV antiviral 8, FBPA Giardia inh -4%, Pf growth 48h 13%, Pf growth 96h 8.3µM* and Sm TGR inh 2%.
CCOC(=O)CNC(=O)CSc1ncnc2c1cnn2-c1ccc(OC)cc1 was read as HCMV antiviral 50, FBPA Giardia inh 1%, Pf growth 48h inconclusive and Sm TGR inh 1%.
`CO/N=C(/C(=O)NC1C(=O)N2C(C(=O)O)=C(CSc3nc(=O)c(O)nn3C)CSC12)c1csc(N)n1` (centres undefined) gave FBPA Giardia inh inconclusive, Pf growth 48h 4% and Pf growth 96h 11%.
Screening O=C(CN1CCN(c2ncc(C(F)(F)F)cc2Cl)CC1)N1CCN(c2ncc(C(F)(F)F)cc2Cl)CC1 returned HCMV antiviral inconclusive, FBPA Giardia inh -9%, Pf growth 96h 12µM* and Sm TGR inh 9%.
Screening CCC(C)NC(=O)CCC(=O)Nc1ccc2nc(N3CC(C)CC(C)C3)cc(C)c2c1 (centres undefined) returned HCMV antiviral -23, FBPA Giardia inh -11%, Pf growth 48h 9.3µM*, Pf growth 96h 5.9µM* and Sm TGR inh -1%.
For CCCCC/C=C\C/C=C\C/C=C\CCCCC(=O)O the results were HCMV antiviral -22, FBPA Giardia inh 4%, Pf growth 48h inconclusive, Pf growth 96h 0% and Sm TGR inh 28µM*.
`CC(C)c1ccc(CC(=O)N2CCC2(C)C(=O)NCCC#N)cc1` (centres undefined) gave HCMV antiviral 5.
CC(C)(C)c1ccc(NC(=O)Nc2ccc(OCC(=O)N3CCOCC3)cc2)cc1 was read as HCMV antiviral 258, FBPA Giardia inh -8%, Pf growth 48h 212%, Pf growth 96h -38% and Sm TGR inh -4%.
`Cc1cc(C)cc(C(=O)n2nc(C)c(S(=O)(=O)N3CCOCC3)c2C)c1` gave HCMV antiviral 9 and Sm TGR inh inconclusive.
CC(=O)C1=C(O)C(=O)N(CCN2CCOCC2)C1c1ccccc1 (centres undefined) was read as HCMV antiviral 21, FBPA Giardia inh -14%, Pf growth 48h 18%, Pf growth 96h -1% and Sm TGR inh 32µM*.
Screening c1csc(-c2nc3ccccn3c2NC2CCCCC2)c1 returned HCMV antiviral -30, FBPA Giardia inh -2%, Pf growth 48h 5%, Pf growth 96h 2% and Sm TGR inh 1%.
Screening Cc1cccc(C(=O)NC2CCN(C(=O)NCc3ccccc3)CC2)c1 returned HCMV antiviral -5, FBPA Giardia inh -3%, Pf growth 48h -11%, Pf growth 96h 229% and Sm TGR inh 11µM*.
CCCCCOc1ccc(C(C)(O)C(CN2CCOCC2)c2ccccc2)cc1 (centres undefined) was read as HCMV antiviral -23, FBPA Giardia inh 1%, Pf growth 48h inconclusive, Pf growth 96h 0% and Sm TGR inh 3%.
Screening CCOc1ccc(CCNC(=O)CCCc2nnc3n(C)c(=O)c4sccc4n23)cc1OCC returned HCMV antiviral 15 and Sm TGR inh -3%.
`Cc1ccc(C)c(NC(=O)c2cccc(Oc3ccc([N+](=O)[O-])cc3Cl)c2)c1` gave HCMV antiviral inconclusive, FBPA Giardia inh -1%, Pf growth 48h -7%, Pf growth 96h 13µM* and Sm TGR inh -5%.
Screening O=C(CNC(=O)c1ccccc1Cl)N/N=C/C=C/c1ccccc1 returned HCMV antiviral -39, FBPA Giardia inh 3%, Pf growth 48h 18%, Pf growth 96h inconclusive and Sm TGR inh -4%.
Screening CCOc1ccc(/C=C/C(=O)Nc2ccc3nc(N(CC)CC)cc(C)c3c2)cc1OC returned HCMV antiviral -31 and Sm TGR inh 8%.
`COc1ccc(OC)c(CNC(=O)Cc2c(C(=O)O)[nH]c3ccccc23)c1` gave HCMV antiviral 20, FBPA Giardia inh 15%, Pf growth 48h 1%, Pf growth 96h 9.3µM* and Sm TGR inh 25%.
Screening Cc1ccc(S(=O)(=O)NC(CCCNC(=O)OCc2ccccc2)C(=O)O)cc1 (centres undefined) returned HCMV antiviral -37.
`O=S(=O)([N-]c1nc2ccccc2nc1-[n+]1ccc(CCCc2ccccc2)cc1)c1cccs1` gave HCMV antiviral -14, FBPA Giardia inh -4%, Pf growth 48h 7.4µM*, Pf growth 96h 5.2µM* and Sm TGR inh 6%.
For O=C(O)COc1ccccc1C1C2C(=O)N(c3ccccc3)C(=O)C2ON1c1ccccc1 (centres undefined) the results were HCMV antiviral 39, FBPA Giardia inh -4%, Pf growth 48h 3% and Sm TGR inh 22µM*.
Screening COc1cccc(CNC(=O)Cn2ncn3cccc3c2=O)c1OC returned HCMV antiviral -21, FBPA Giardia inh 2%, Pf growth 48h 6%, Pf growth 96h 6% and Sm TGR inh -11%.
For Cc1cccc(C)c1NC(=S)NCc1ccncc1 the results were HCMV antiviral -19, FBPA Giardia inh 6%, Pf growth 48h inconclusive, Pf growth 96h -4% and Sm TGR inh 28µM*.
Screening O=C1NC[C@@H](CCCCN2CCN(CCc3ccc(O)cc3)C(=O)C2=O)N(Cc2ccccc2)C1=O returned HCMV antiviral -36.

Screens: PubChem, National Center for Advancing Translational Sciences (NCATS)
